High-throughput results: PubChem, The Scripps Research Institute Molecular Screening Center
PME-1 primary – PME-1 (human) inhibition. recombinant PME-1, FP-Rh probe fluorescence polarization. inhibition, % at 5.9 µM. hit rate 0.53% among 320,000;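 active = inhibition above the campaign mean of all compounds plus 3 SD, cut at about 26% in these data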;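 note: competitive labeling of PME-1 active site by serine hydrolase directed probe; 0% = PME-1 with DMSO and 100% = wells lacking PME-1 enzyme; inhibitors block probe labeling so polarization falls and inhibition rises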
PAFAH2 FP inh – inhibitors of human PAFAH2. Q99487. recombinant PAFAH2, FP-rhodamine activity probe, fluorescence polarization. inhibition, % at 3.39 µM. hit rate 0.99% among 340,000. AID 492956;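 active = inhibition above the mean over all tested compounds plus 3 SD, cut at about 30% in these data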;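 note: inhibitors block probe labeling of enzyme so polarization drops; 0% = enzyme with DMSO and 100% = wells lacking PAFAH2 protein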
PAFAH1B2 inh – blocks human PAF acetylhydrolase 1b catalytic subunit 2. P68402. recombinant PAFAH1B2, FP-rhodamine activity probe, fluorescence polarization. inhibition, % at 3.39 µM. hit rate 1.2% among 340,000. AID 492953;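 active = inhibition above the mean of all tested compounds plus 3 SD, cut at about 24% in these data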;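 note: 0% = enzyme with DMSO and 100% = wells lacking PAFAH1B2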
PAFAH1B3 FP inh – PAFAH1B3 (human) inhibition; Q15102; recombinant PAFAH1B3, FP-rhodamine probe, fluorescence polarization; inhibition, % at 3.39 µM; hit rate 0.28% among 340,000; AID 492972;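 active = inhibition above the screen-wide average of all tested compounds plus 3 SD, cut at about 25% in these data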;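 note: 0% = enzyme with DMSO only and 100% = wells lacking PAFAH1B3 protein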
Target sequence (Q15102 whole entry, looked up): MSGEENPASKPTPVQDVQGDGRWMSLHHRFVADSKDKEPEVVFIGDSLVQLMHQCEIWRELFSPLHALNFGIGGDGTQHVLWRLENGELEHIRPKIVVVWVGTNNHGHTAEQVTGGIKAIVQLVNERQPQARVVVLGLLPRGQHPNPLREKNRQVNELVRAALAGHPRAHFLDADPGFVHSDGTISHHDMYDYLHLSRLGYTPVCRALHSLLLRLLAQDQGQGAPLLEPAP
Fam108B counter – counter-screen for RBBP9 inhibitors: inhibitors of mouse Fam108B; recombinant Fam108B, FP-Rh probe fluorescence polarization; inhibition, % at 9.51 µM; hit rate 0.33% among 300,000;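 active = inhibition above the screen mean inhibition plus 3 SD, computed separately per campaign, cut at about 18% in these data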;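 note: inhibitors lower polarization as less probe binds the enzyme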
pPAFAH inh – pPAFAH (human) enzyme inhibition; hit rate 1.5% among 330,000; Q13093; inhibition, % at 3.39 µM; recombinant pPAFAH, FP-rhodamine probe fluorescence polarization; AID 463082;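 active = inhibition above the mean inhibition across the screen plus 3 SD, cut at about 25% in these data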;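 note: inhibitors block binding of the rhodamine activity-based probe so polarization drops; 0% = enzyme with DMSO and 100% = wells lacking pPAFAH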
Target sequence (Q13093 whole entry, looked up): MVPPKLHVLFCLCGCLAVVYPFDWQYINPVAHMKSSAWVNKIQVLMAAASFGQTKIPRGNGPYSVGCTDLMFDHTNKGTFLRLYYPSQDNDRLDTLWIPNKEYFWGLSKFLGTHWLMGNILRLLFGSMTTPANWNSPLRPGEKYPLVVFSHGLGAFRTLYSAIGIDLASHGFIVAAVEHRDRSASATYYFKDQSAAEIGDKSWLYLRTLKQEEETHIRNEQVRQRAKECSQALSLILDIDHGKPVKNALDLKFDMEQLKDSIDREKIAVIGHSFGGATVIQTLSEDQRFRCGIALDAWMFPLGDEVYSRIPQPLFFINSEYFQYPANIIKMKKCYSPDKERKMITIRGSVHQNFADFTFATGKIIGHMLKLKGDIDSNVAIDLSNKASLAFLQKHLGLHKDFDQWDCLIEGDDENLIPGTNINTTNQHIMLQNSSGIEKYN
PAFAH2 FP conf – PAFAH2 (human) inhibition, confirmed; recombinant PAFAH2, FP-rhodamine activity probe, fluorescence polarization; hit rate 65% among 2,300; AID 493030; shares compounds with PAFAH2 FP inh; inhibition, % at 3.39 µM;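 active = mean inhibition over three repeats above a set limit taken from the earlier primary screen, cut at about 30% in these data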;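 note: inhibitor blocks binding of rhodamine activity probe so polarization falls; 0% = enzyme with DMSO and 100% = wells lacking PAFAH2 protein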
Active calls of the source: *. Most compounds without a hit are left out; they make up all but 2.8% or so of the library.

What do the screens show for `O=C(CCN1C(=O)/C(=C/c2ccc(F)cc2)SC1=S)N[C@@H](CO)Cc1ccccc1`?
PME-1 primary: -1.9; PAFAH2 FP inh: -9.7; PAFAH1B2 inh: 13.9; PAFAH1B3 FP inh: -0.8; Fam108B counter: -10.2; pPAFAH inh: 2.0

Results for CN(C)S(=O)(=O)c1cccc(NC(=O)COC(=O)c2cccn2C)c1 ?
PME-1 primary: 6.8; PAFAH2 FP inh: 36.3*; PAFAH1B2 inh: 4.9; PAFAH1B3 FP inh: -1.4; Fam108B counter: -2.7; pPAFAH inh: 5.8; PAFAH2 FP conf: 21.5

Results for O=C(COC(=O)/C=C/c1ccc(C(F)(F)F)cc1)NC1CC1 ?
PME-1 primary: 0.1; PAFAH2 FP inh: 17.9; PAFAH1B2 inh: 3.0; PAFAH1B3 FP inh: 5.2; Fam108B counter: 1.2; pPAFAH inh: -1.3

What do the screens show for `CN(Cc1nccn1C)C(=O)C1CCC(=O)N(Cc2cccc(C(F)(F)F)c2)C1` (centres undefined)?
PME-1 primary: 2.5; PAFAH2 FP inh: 5.9; PAFAH1B2 inh: -1.6; PAFAH1B3 FP inh: 0.6; Fam108B counter: -6.5; pPAFAH inh: 6.6

What do the screens show for `Cc1ccc(N=C(NOC(=O)c2ccccc2)c2nonc2N)c(C)c1`?
PME-1 primary: 7.2; PAFAH2 FP inh: 67.8*; PAFAH1B2 inh: -1.2; PAFAH1B3 FP inh: -6.6; Fam108B counter: -13.9; pPAFAH inh: 4.7; PAFAH2 FP conf: 67.3*

How did CCCCN(C(=O)c1c(CC)noc1C)c1c(N)n(CCCC)c(=O)[nH]c1=O do in these assays?
PME-1 primary: 1.8; PAFAH2 FP inh: -0.1; PAFAH1B2 inh: 5.6; PAFAH1B3 FP inh: 2.6; Fam108B counter: 3.1; pPAFAH inh: 5.0

How did CSc1nc(N)nc2c1ncn2CC(=O)N[C@H](CO)Cc1c[nH]c2ccccc12 do in these assays?
PAFAH2 FP inh: 38.4*; PAFAH1B2 inh: 7.1; PAFAH1B3 FP inh: -1.0; pPAFAH inh: 3.2; PAFAH2 FP conf: 3.5

What do the screens show for `COc1ccc(CCNC(=O)c2nnc(Cc3c(F)cccc3Cl)o2)cc1OC`?
PME-1 primary: 4.5; PAFAH2 FP inh: 5.9; PAFAH1B2 inh: 3.8; PAFAH1B3 FP inh: 2.6; Fam108B counter: -3.3; pPAFAH inh: 3.1

How did O=C(CN1CCN(c2cccc(Cl)c2)CC1)c1ccc(O)cc1O do in these assays?
PME-1 primary: 12.2; PAFAH2 FP inh: 1.7; PAFAH1B2 inh: 2.6; PAFAH1B3 FP inh: 6.4; Fam108B counter: -1.6; pPAFAH inh: 9.5

Results for COC(=O)C1=C(C)NC(C)=C(C(=O)OC)C1C(=O)OCC(=O)c1ccc(Br)cc1 ?
PME-1 primary: 3.7; PAFAH2 FP inh: -6.0; PAFAH1B2 inh: 5.1; PAFAH1B3 FP inh: 5.3; pPAFAH inh: 2.2

How did C/C(=N\NC(=O)c1ccc(O)cc1)c1cccc(NC(=O)c2ccccc2C)c1 do in these assays?
PME-1 primary: -3.9; PAFAH2 FP inh: 20.6; PAFAH1B2 inh: 2.0; PAFAH1B3 FP inh: 6.1; Fam108B counter: -5.5; pPAFAH inh: 1.8

What do the screens show for `Cc1sc2nc(-c3ccco3)oc(=O)c2c1C`?
PME-1 primary: -2.2; PAFAH2 FP inh: 61.6*; PAFAH1B2 inh: 0.3; PAFAH1B3 FP inh: 11.1; Fam108B counter: 1.2; pPAFAH inh: -1.6; PAFAH2 FP conf: 47.3*

Results for Cc1noc(C)c1NC(=O)Nc1cccc2c1O[C@H](CN(C)C(=O)NC1CCCCC1)[C@@H](C)CN([C@H](C)CO)C2=O ?
PAFAH2 FP inh: 5.7; PAFAH1B2 inh: 5.4; PAFAH1B3 FP inh: 0.7; pPAFAH inh: 5.0

How did CC1CCCC(NC(=O)COC(=O)c2ccc3c(c2)OCCO3)C1C (centres undefined) do in these assays?
PAFAH2 FP inh: 83.6*; PAFAH1B2 inh: 3.3; PAFAH1B3 FP inh: 7.6; pPAFAH inh: 13.6; PAFAH2 FP conf: 76.5*

Results for O=C(COC(=O)c1ccc(O)cc1)Nc1cc(S(=O)(=O)N2CCOCC2)ccc1Cl ?
PME-1 primary: 16.1; PAFAH2 FP inh: 65.4*; PAFAH1B2 inh: 3.1; PAFAH1B3 FP inh: -1.7; pPAFAH inh: 4.9; PAFAH2 FP conf: 53.8*

What do the screens show for `O=C(CCC(=O)N1CCCC1)Nc1ccc(Cl)c(Cl)c1`?
PME-1 primary: 6.3; PAFAH2 FP inh: 53.5*; PAFAH1B2 inh: -6.2; PAFAH1B3 FP inh: 3.3; Fam108B counter: 3.7; pPAFAH inh: 23.1; PAFAH2 FP conf: 57.4*

What do the screens show for `COc1ccc(N(C(=O)c2snc(C(N)=O)c2N)C(C(=O)NCc2ccc(F)cc2)c2ccc(O)cc2)cc1` (centres undefined)?
PME-1 primary: -16.2; PAFAH2 FP inh: -19.8; PAFAH1B2 inh: -1.3; PAFAH1B3 FP inh: -6.1; Fam108B counter: -20.6; pPAFAH inh: -13.2

Results for CCCOc1ccc(C(=O)OCCN2CCCCC2)c(O)c1 ?
PME-1 primary: 3.8; PAFAH2 FP inh: 2.3; PAFAH1B2 inh: 2.2; PAFAH1B3 FP inh: 10.1; Fam108B counter: 0.7; pPAFAH inh: 1.3

Results for CC(=O)c1ccccc1NC(=O)COC(=O)c1cc(C)oc1C ?
PME-1 primary: 4.5; PAFAH2 FP inh: 13.8; PAFAH1B2 inh: 4.5; PAFAH1B3 FP inh: 4.3; pPAFAH inh: -2.3

How did COc1ccc(NC(=O)COC(=O)CC2CCCC2)cc1 do in these assays?
PAFAH2 FP inh: 57.7*; PAFAH1B2 inh: 3.2; PAFAH1B3 FP inh: 4.3; pPAFAH inh: 19.5; PAFAH2 FP conf: 47.0*

How did O=C(COC(=O)/C=C/c1ccccc1)NCCc1ccc(F)cc1 do in these assays?
PAFAH2 FP inh: 61.0*; PAFAH1B2 inh: 6.8; PAFAH1B3 FP inh: 6.8; pPAFAH inh: 19.3; PAFAH2 FP conf: 42.0*

Results for CCOc1ccc(C(=O)OCC(=O)Nc2cccc(S(=O)(=O)N3CCCC3)c2)cc1 ?
PME-1 primary: 4.0; PAFAH2 FP inh: 68.2*; PAFAH1B2 inh: -0.7; PAFAH1B3 FP inh: -3.0; pPAFAH inh: 9.2; PAFAH2 FP conf: 57.1*

What do the screens show for `C=CCn1c(C)cc(C(=O)COC(=O)c2ccc3c(c2)NC(=O)CS3)c1C`?
PME-1 primary: -8.6; PAFAH2 FP inh: 40.6*; PAFAH1B2 inh: 5.4; PAFAH1B3 FP inh: 12.6; Fam108B counter: -0.2; pPAFAH inh: 10.5; PAFAH2 FP conf: 28.2

How did CN(C)S(=O)(=O)c1ccc(C(=O)N2CCN(S(=O)(=O)c3ccc4c(c3)OCCO4)CC2)cc1 do in these assays?
PAFAH2 FP inh: 45.5*; PAFAH1B2 inh: -1.0; PAFAH1B3 FP inh: 0.1; PAFAH2 FP conf: 41.1*

Results for Cc1ccc(/C=c2\sc3nc(-c4ccccc4Br)nn3c2=O)o1 ?
PME-1 primary: -11.7; PAFAH2 FP inh: 13.1; PAFAH1B2 inh: 6.8; PAFAH1B3 FP inh: -1.6; Fam108B counter: 3.5; pPAFAH inh: 24.1

Results for Cc1ccc(C(=O)OCC(=O)NCc2ccco2)cc1S(=O)(=O)N1CCOCC1 ?
PME-1 primary: -3.6; PAFAH2 FP inh: 44.5*; PAFAH1B2 inh: -0.5; PAFAH1B3 FP inh: 6.1; Fam108B counter: -0.9; pPAFAH inh: 17.3; PAFAH2 FP conf: 39.2*

What do the screens show for `CC(C)(CCc1ccccn1)C(=O)CCCc1ccccn1`?
PAFAH2 FP inh: 5.8; PAFAH1B2 inh: 3.0; PAFAH1B3 FP inh: 2.9
